Source: PubChem BioAssay (National Center for Advancing Translational Sciences (NCATS))
VP16 counter – counter-screen for ROR gamma inhibitors: Gal4-VP16 reporter; Drosophila S2 Gal4-VP16 UAS-luciferase, luminescence, 20 h; AID 2546; Potency, µM (top dose mostly 53.6 µM), for the others: at the highest dose activity, negative = inhibition, usual class: inhibitors; hit rate 3.5% among 310,000;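 further: Gal4-VP16 expression switched on by copper sulfate through the metallothionein promoter; potency means the concentration at half of the fitted maximal effect; nearly all actives have a fitted effect of over 50% in size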
IL-1B inflam inh – inhibitors of inflammasome signaling (IL-1 beta secretion). AID 743279. hit rate 4.7% among 360,000. THP-1 LPS/ATP IL-1B secretion, AlphaLISA, 16 h; stronger effect = lower value. activity change, % at 57.5 µM; in the data active means activity change below about -50%; inconclusive means mostly about -30% to -49%
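Secreted IL-1B measured by AlphaLISA bead assay after 16 h compound exposure of THP-1 cells; compounds (final up to 57.5 uM) added 1 h before LPS (250 ng/mL) and ATP (1.25 mM) stimulation; lower signal means less secretion.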
TDP1 cell CPT – DT40-hTDP1 cell growth loss with CPT. chicken DT40 Tdp1-/-;hTDP1 cells + 20 nM CPT, ATP luminescence, 48 h. Potency, µM (titrated, usually from 46.2 µM), for the others: at the highest dose activity change, negative = growth inhibition, actives largely listed as inhibitors. hit rate 12% among 420,000; further: potency means the concentration at half of the fitted maximal effect; nearly all actives have a fitted effect of over 55% in size
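Chicken DT40 Tdp1-/- cells stably complemented with human TDP1 were seeded at 400 cells/well in medium containing 20 nM camptothecin, exposed to pin-transferred compounds, and grown at 37 °C for at least 48 hr. Viability was read as ATP luminescence.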
DT40 TDP1 no CPT – qHTS for Inhibitors of human tyrosyl-DNA phosphodiesterase 1 (TDP1): qHTS in cells in absence of CPT | Potency, µM (series often up to 46.2 µM), without a hit: at the highest dose activity change, negative = growth inhibition, most hits filed as inhibitors | DT40 Tdp1-/- hTDP1 cells, no CPT, ATP luminescence, 48 h | hit rate 15% among 420,000; further: potency means the concentration at half of the fitted maximal effect; nearly all actives have a fitted effect of over 55% in size
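Compound effects on proliferation are scored in DT40 Tdp1-/-;hTDP1 cells in the absence of CPT. ATP levels (CellTiter-Glo luminescence) are recorded after a ≥48 hr, 37 °C incubation.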
ELG1 DNA repair – inhibitors of ELG1-dependent DNA repair in HEK293T cells. HEK293T ELG1-luciferase reporter, luminescence, 16 h; DNA damage induced by 5-fluorouridine. Potency, µM (series often up to 46.1 µM), without a hit: at the highest dose activity change, negative = inhibition, actives largely listed as inhibitors. hit rate 2.3% among 330,000. AID 504467; further: potency means the concentration at half of the fitted maximal effect; nearly all actives have a fitted effect of over 55% in size
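Cells (2,000 per well) received 5-fluorouridine plus test compound or DMSO and were incubated 16 hr at 37 °C, 5% CO2. Luciferase activity was read by luminescence 30 min after ONE-Glo addition; signal suppression marked inhibition of damage-induced ELG1 function.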
RORgamma inh – blocks mouse ROR gamma transcriptional activity; Potency, µM (top dose mostly 53.6 µM), inactives show at the top dose activity change, negative = inhibition, actives largely listed as inhibitors; P51450; Drosophila S2 Gal4-RORgamma UAS-luciferase reporter, 20 h; hit rate 5.4% among 310,000; further: potency means the concentration at half of the fitted maximal effect; nearly all actives have a fitted effect of over 60% in size
Target sequence (P51450 whole entry, looked up, the tested form may be a part): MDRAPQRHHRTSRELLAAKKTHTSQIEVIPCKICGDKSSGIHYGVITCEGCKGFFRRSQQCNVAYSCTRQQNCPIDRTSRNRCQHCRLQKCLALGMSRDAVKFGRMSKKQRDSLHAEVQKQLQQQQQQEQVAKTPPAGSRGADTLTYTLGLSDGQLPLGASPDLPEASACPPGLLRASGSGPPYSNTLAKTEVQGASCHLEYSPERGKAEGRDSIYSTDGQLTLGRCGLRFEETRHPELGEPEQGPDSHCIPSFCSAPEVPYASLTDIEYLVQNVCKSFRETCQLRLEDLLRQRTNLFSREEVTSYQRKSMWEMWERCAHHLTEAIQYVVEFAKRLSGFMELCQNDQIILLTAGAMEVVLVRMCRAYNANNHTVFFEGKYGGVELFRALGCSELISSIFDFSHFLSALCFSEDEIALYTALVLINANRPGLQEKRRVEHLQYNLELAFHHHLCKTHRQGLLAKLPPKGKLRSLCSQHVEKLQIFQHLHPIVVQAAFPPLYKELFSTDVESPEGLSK
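ROR gamma transcriptional activity was tracked as Gal4-UAS luciferase output in stably transfected Drosophila Schneider cells, with compound added 1 hr before 700 uM copper sulfate induction and a 20 hr ambient-temperature incubation.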
Starred values were filed as active, the others as inactive; ? = inconclusive; / = not tested or not shown; ! = not active in a repeat. Compounds with a hit are over-represented: about 21% of the library has one in this group of screens. Unless noted, the call rests on the fitted dose curve; in most records, active means well fitted curve in the direction sought with a large enough effect; inconclusive means small, poorly fitted or top-dose-only effect, or another doubt; inactive means no such curve, though single readings can be large; an effect the other way counts as inactive or inconclusive. On the % scale 0 is the no-effect control and ±100 the full control effect.

SMILES	VP16 counter	IL-1B inflam inh	TDP1 cell CPT	DT40 TDP1 no CPT	ELG1 DNA repair	RORgamma inh
Cc1cccc(NC(=O)C2CCCN(S(=O)(=O)c3cccc4nsnc34)C2)n1 (stereo unspecified)	-3%	22	-19%	?	?	-21%
O=c1c(Cl)c(Cl)cnn1Cc1nnc(-c2ccccc2Br)o1	?	-96*	4.1µM*	1.8µM*	10%	?
CC(=NNC(=S)SCc1ccccc1)c1ccccn1	/	-3	0.052µM*	0.041µM*	/	/
O=C(C1CCN(c2ccc(N3CCOCC3)nn2)CC1)N1CCN(c2ccc(F)cc2)CC1	-11%	6	?	?	16µM*	14%
CCN(CC(=O)N1CCN(c2ccccc2)CC1)S(=O)(=O)c1ccc(C)cc1	1%	-9	?	13µM*	-4%	-5%
COc1cccc(CN(C)CC(=O)Nc2cc(S(=O)(=O)N3CCCC3)ccc2Cl)c1OC	/	-15	21µM*	?	?	/
Cc1ccc(SCc2nnc(NC(=O)c3ccccc3)s2)cc1	11%	-2	-14%	-1%	-16%	-5%
COc1ccc(-c2ccc(SCC(=O)NCc3ccc4c(c3)OCO4)nn2)cc1OC	-16%	-95*	?	29µM*	?	7%
CCOC1(/N=C(\C)NS(=O)(=O)c2ccc(Cl)cc2)C(C)=CC(=O)C=C1C	-1%	5	?	?	-7%	17%
Cc1ccccc1OCC1CO1 (stereo unspecified)	-14%	/	/	/	/	-4%
CC(=O)Nc1nn(CC(C)C)c2nc3ccc(C)cc3cc12	/	-12	?	?	/	/
COc1ccc(-c2cn(Cc3cccc(OC)c3)nn2)cc1	-4%	-16	13µM*!	11µM*!	?	?
COc1ccc2nc(N=Nc3c(O)ccc4ccccc34)sc2c1	4.5µM*	/	/	/	-17%	1µM*
N#Cc1ccc(-c2ccc(OCC(=O)NCCc3ccccc3)cc2)cc1	?	6	?	12µM*	2%	19%
Nn1c(SCC(=O)N2CCCC2)nnc1C1CCCCC1	/	-14	-1%	-1%	/	/
CCCN(CCC)CCCNC(=O)c1cn(CC)c2ccc(S(=O)(=O)N3CCc4ccccc4C3)cc2c1=O	-2%	-103*	21µM*	18µM*	3%	-9%
CN1[C@@H]2CC[C@H]1CC(NC(=O)n1c(=O)[nH]c3ccccc31)C2 (stereo partly specified)	/	/	1%	-4%	/	/
COC(=O)C(CC(=O)c1ccc(Cl)cc1)c1ccccc1 (stereo unspecified)	/	-5	?	-29%	/	/
CCOC(=O)CCn1nc(C)c2c(C)n(-c3ccccc3)nc2c1=O	/	/	3%	-7%	/	/
CN(C(=O)COC(=O)COc1ccc2ccccc2c1)c1ccccc1	/	11	-10%	-25%	/	/
CCCOc1cccc(-c2nnc(NC(=O)c3ccco3)s2)c1	-1%	10	?	21µM*	17%	-25%
CC(C)CCNC(=O)c1ccc2c(c1)NC(=O)C(C(C)C)N2 (stereo unspecified)	/	/	-29%	-3%	/	/
COc1ccc(NC(=O)c2cc(-c3cc(C)c(C)cc3O)n[nH]2)c(OC)c1	-19%	4	0%	?	13%	-22%
O=C(O)c1cc(NN=C2CCN(Cc3ccccc3)CC2)ccc1Cl	-9%	-2	1%	4%	?	-1%
COc1cccc(CCNc2ncnc3c2nnn3C)c1	/	/	?	8.2µM*	/	/
SMILES	VP16 counter	IL-1B inflam inh	TDP1 cell CPT	DT40 TDP1 no CPT	ELG1 DNA repair	RORgamma inh
O=C(CCCN1C(=O)c2ccccc2C1=O)N1CCc2ccccc2C1	2%	27	-20%	7%	4%	-7%
C=CC[C@@H](Cc1ccc(F)cc1)C(=O)OC[C@@H]1CCCN1C(=O)[C@@H](CC=C)CC(=O)N[C@H](CO)Cc1ccccc1	/	?	10µM*	16µM*	21µM*	/
O=C(Nc1cccnc1)c1ccc(N2CCOCC2)c([N+](=O)[O-])c1	9%	-24	-19%	-13%	-15%	?
CC(C)C[C@@H](CC(=O)N[C@@H](CCC(=O)O)CC(=O)O)NC(=O)[C@@H]1CNCC[C@H]1NC(=O)C[C@@H](NC(=O)C[C@H](CO)NC(=O)[C@@H]1CNCC[C@H]1N)C(C)C	6%	/	/	/	/	-15%
CS(=O)(=O)Nc1cccc(-c2nc(Nc3ccccc3)c3ccccc3n2)c1	-13%	/	9.2µM*	4.6µM*	/	13%
COc1ccc2[nH]cc(C(=O)CN(C)CCc3ccc(OC)c(OC)c3)c2c1	-2%	0	18µM*	21µM*	-20%	?
O=C(Nc1sc2c(c1C(=O)NCCO)CCCC2)c1ccco1	1%	-59*	-7%	-5%	7%	1%
CCNC(=S)N/N=C/c1sc(N2CCCCC2)nc1-c1cccs1	18µM*	0	?	?	?	?
CCCC1Oc2ccccc2C(=O)N(CC(=O)c2ccc3c(c2)OCCO3)C1=O (stereo unspecified)	2%	-3	-20%	5%	?	42%
CCCC(=O)n1nc(-c2ccco2)nc1NCc1ccccc1Cl	/	/	-26%	-1%	/	/
COc1ccc(C2=NOC(Cn3nc(C(=O)NCC4CC4)cc3-c3ccccc3)C2)cc1 (stereo unspecified)	/	5	21µM*	?	?	/
O=C(CCc1nc2ccccc2c(=O)[nH]1)OCCOc1ccc(Cl)cc1	-1%	-15	-17%	-25%	3%	23%
Cc1cc(C)c2nc(NNC(=O)c3ccc(S(=O)(=O)N4CC(C)CC(C)C4)cc3)sc2c1 (stereo unspecified)	7.9µM*	104	5.8µM*	5.8µM*	0%	2µM*
CC1CCN(S(=O)(=O)N2CCCC(C(=O)NCc3ccc(F)cc3)C2)CC1 (stereo unspecified)	0%	-24	?	?	12%	0%
Cc1cc(C)cc(N(C(=O)CNS(=O)(=O)c2ccccc2)C(C(=O)NCc2ccccc2)c2ccc(C)o2)c1 (stereo unspecified)	?	-7	2%	-1%	?	?
